Results published in PubChem BioAssay (EPA / NIEHS).
Activity calls are given as the source filed them. The calls were made as follows: active = hit-call score of the fitted dose curve at least 0.9, where 1 is the maximum; inactive = score below 0.9.

Experiments:
[1] = APR_HepG2_CellCycleArrest_24hr: Apredica 24-hour HepG2 Assay for Cell Cycle Arrest (AID 2282905); conditions: imaging, actives raise or lower the signal;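 also: cell cycle arrest scored as ratio of 2N to 4N nuclear DNA content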
Outline: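 Compounds (0.39 to 200 uM, final DMSO 0.5% v/v) are applied to HepG2 cells for 24 hours; cells are then fixed, permeabilized and nuclei labeled with Hoechst 33342. Automated imaging measures DNA content, and activity is fitted in both directions against DMSO.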

[2] = APR_HepG2_StressKinase_1hr: Apredica 1-hour HepG2 Assay for Stress Kinase (AID 2282906); conditions: HepG2 stress kinase (phospho-c-Jun) imaging, actives raise or lower the signal
Outline: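 High-content imaging of phospho-c-Jun immunostaining (with Hoechst nuclear identification) after a 1 h exposure of HepG2 cells to 10 concentrations from 0.39 to 200 uM, final DMSO 0.5%. Fitted bidirectionally against DMSO.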

[3] = APR_HepG2_NuclearSize_24hr: Apredica 24-hour HepG2 Assay for Nuclear Size (AID 2282907); conditions: high-content imaging, actives raise or lower the signal
Outline: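 Nuclear size is measured by fluorescence high-content imaging of Hoechst-labelled HepG2 nuclei after 24 hr of treatment (0.39–200 uM, 0.5% DMSO). Cells are fixed in 3.7% formaldehyde before staining, and DMSO serves as the baseline for bidirectional curve fitting.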

[4] = APR_HepG2_CellLoss_24hr: Apredica 24-hour HepG2 Assay for Cell Loss (AID 2282908); conditions: high-content imaging;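 as to AC50: fit in both directions so a hit may be cell loss or gain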
Outline: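 Nuclear count serves as the viability measure: treated cells are fixed, permeabilized and labelled with Hoechst 33342, and six images per well are analysed to identify valid nuclei. Doses span 0.39–200 uM, and activity in either direction is scored against DMSO.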

[5] = APR_HepG2_MitoticArrest_24hr: Apredica 24-hour HepG2 Assay for Mitotic Arrest (AID 2282910); conditions: high-content imaging, actives raise or lower the signal
Outline: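 Treatment lasted 24 hr in the human HepG2 line at 0.39–200 uM, solvent held at 0.5% DMSO. Fixed cells were stained with Hoechst 33342 and anti-phospho-histone H3, imaged at 20x, and analysed by gain- or loss-of-signal fitting against DMSO.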

[6] = APR_HepG2_MitoMembPot_24hr: Apredica 24-hour HepG2 Assay for Mitochondrial Membrane Potential (AID 2282911); conditions: imaging, actives raise or lower the signal
Outline: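 Mitochondrial membrane potential imaged via MitoTracker Red CMXRos (250 nM, 30 min pre-fixation) in fixed HepG2 cells with Hoechst nuclear identification. Ten concentrations 0.39–200 uM, 24 h treatment, 0.5% DMSO; CCCP as positive control.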

[7] = APR_HepG2_MitoMass_24hr: Apredica 24-hour HepG2 Assay for Mitochondrial Mass (AID 2282912); conditions: high-content imaging, actives raise or lower the signal
Outline: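 After 24 hr of treatment at 0.39 to 200 uM, HepG2 cells take up 250 nM MitoTracker Red CMXRos for 30 min and are then fixed with 3.7% formaldehyde. Per-well images are quantified, and any change in either direction is scored against solvent.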

[8] = APR_HepG2_CellCycleArrest_72hr: Apredica 72-hour HepG2 Assay for Cell Cycle Arrest (AID 2282914); conditions: high-content imaging, actives raise or lower the signal
Outline: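 Read-out: nuclear DNA content from Hoechst 33342 high-content imaging (20x, six fields/well) after 3.7% formaldehyde fixation, fitted bidirectionally against DMSO. Treatment was 72 h in HepG2, ten concentrations 0.39–200 uM, duplicate, 0.5% DMSO.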

[9] = APR_HepG2_CellLoss_72hr: Apredica 72-hour HepG2 Assay for Cell Loss (AID 2282915); conditions: high-content imaging
Outline: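 HepG2 cells were exposed for 72 hr to compounds at 0.39–200 uM (ten concentrations, duplicate) in 0.5% v/v final DMSO. Nuclei were stained with Hoechst 33342 after 3.7% formaldehyde fixation, imaged at 20x, and counted; fits bidirectional versus DMSO.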

[10] = APR_HepG2_P-H2AX_72hr: Apredica 72-hour HepG2 Assay for H2AX Phosphorylation (AID 2282916); conditions: imaging, actives raise or lower the signal;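 also: phospho-histone H2A.x immunostain intensity per cell marking DNA damage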
Outline: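 Human hepatoma HepG2 cells are dosed across ten concentrations (0.39 to 200 uM, 0.5% v/v DMSO) and incubated 72 hr. Phospho-histone H2A.x is then detected by antibody staining alongside c-Jun and Hoechst, and quantified by automated fluorescence imaging.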

[11] = APR_HepG2_MitoMembPot_72hr: Apredica 72-hour HepG2 Assay for Mitochondrial Membrane Potential (AID 2282917); conditions: imaging, actives raise or lower the signal
Outline: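 HepG2 cells exposed 72 h to compounds at 0.39–200 uM (0.5% v/v DMSO, duplicates); MitoTracker Red CMXRos 250 nM loaded 30 min before 3.7% formaldehyde fixation, imaged by HCS fluorescence. Bidirectional fit versus DMSO.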

[12] = APR_HepG2_MitoticArrest_72hr: Apredica 72-hour HepG2 Assay for Mitotic Arrest (AID 2282918); conditions: high-content imaging, actives raise or lower the signal
Outline: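 High-content imaging of fixed human HepG2 cells after 72 h compound exposure (0.39–200 uM, duplicates, 0.5% DMSO); mitotic arrest scored from phospho-histone H3 and nuclear Hoechst staining relative to DMSO.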

[13] = APR_HepG2_P-H2AX_24hr: Apredica 24-hour HepG2 Assay for H2AX Phosphorylation (AID 2282920); conditions: high-content imaging, actives raise or lower the signal
Outline: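 High-content imaging of phospho-histone H2A.x immunofluorescence, nuclei counterstained with Hoechst 33342, in fixed HepG2 cells. Compounds ran 0.39–200 uM in duplicate for 24 h, final DMSO 0.5%. Signal change fitted both directions against DMSO.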

[14] = APR_HepG2_StressKinase_72hr: Apredica 72-hour HepG2 Assay for Stress Kinase (AID 2282921); conditions: HepG2 stress kinase (phospho-c-Jun) imaging, actives raise or lower the signal
Outline: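 After a 72 h compound treatment spanning 0.39 to 200 uM, formaldehyde-fixed cells are labelled for phosphorylated c-Jun and nuclei, imaged by automated fluorescence microscopy, and activity is fitted in both directions relative to DMSO controls.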

[15] = APR_HepG2_StressKinase_24hr: Apredica 24-hour HepG2 Assay for Stress Kinase (AID 2282922); conditions: HepG2 stress kinase (phospho-c-Jun) imaging, actives raise or lower the signal
Outline: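 After 24 hr compound treatment (up to 200 uM, final DMSO 0.5% v/v), HepG2 cells are fixed and multiplex-labeled; phospho-c-Jun intensity is captured by high-content fluorescence imaging and analyzed relative to DMSO.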

[16] = APR_HepG2_MitoMass_72hr: Apredica 72-hour HepG2 Assay for Mitochondrial Mass (AID 2282924); conditions: high-content imaging, actives raise or lower the signal;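 also: MitoTracker Red CMXRos stain intensity per cell imaged as mitochondrial mass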
Outline: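 Steps: treat HepG2 72 hr (0.39–200 uM, duplicate wells); load MitoTracker Red CMXRos, 250 nM, 30 min; fix with 3.7% formaldehyde, permeabilise with 0.5% Triton X-100; capture images, nuclei via Hoechst 33342; fit bidirectionally against DMSO.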

[17] = APR_HepG2_p53Act_24hr: Apredica 24-hour HepG2 Assay for p53 Activation (AID 2282913); conditions: high-content imaging, actives raise or lower the signal;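 also: p53 protein immunofluorescence averaged per cell in HepG2 with Hoechst nuclei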
Outline: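 Fluorescence imaging of formaldehyde-fixed HepG2 cells labelled for p53 and with Hoechst, 24 h after dosing (0.39–200 uM, duplicate wells, 0.5% v/v DMSO). Signal fitted in both directions relative to DMSO.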

[18] = APR_HepG2_p53Act_72hr: Apredica 72-hour HepG2 Assay for p53 Activation (AID 2282923); conditions: high-content imaging, actives raise or lower the signal;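 also: average cellular p53 protein immunofluorescence intensity in HepG2 cells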
Outline: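 Imaging-based endpoint: after 72 hr compound exposure (up to 200 uM, 0.5% DMSO), fixed and permeabilized monolayers were labelled with anti-p53 antibody and imaged; signal change in either direction was fitted relative to DMSO controls.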

[19] = APR_HepG2_MicrotubuleCSK_72hr: Apredica 72-hour HepG2 Assay for Microtubule CSK Stabilty (AID 2282919); conditions: HepG2 microtubule cytoskeleton, high-content imaging, actives raise or lower the signal
Outline: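 Ten-point dosing (0.39–200 uM, 0.5% DMSO) of HepG2 for 72 hr, with taxol as the cytoskeletal positive control. The cells were formaldehyde-fixed and then stained with alpha-tubulin/Cy5 and Hoechst. Imaging at 20x used a −2 um Z offset for tubulin.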

Measured: AC50

Cc1cc(Cl)ccc1OCC(=O)O
inactive: [1] | [2] | [3] | [4] | [5] | [6] | [7] | [8] | [9] | [10] | [11] | [12] | [13] | [14] | [15] | [16]

COC(=O)N(OC)c1ccccc1COc1ccn(-c2ccc(Cl)cc2)n1
active: [4] 3.37 µM | [6] 0.332 µM | [9] 1.44 µM | [10] 25.5 µM | [11] 3.69 µM | [12] 39.9 µM
inactive: [1] | [2] | [3] | [5] | [17] | [8] | [13] | [14] | [15] | [18] | [16]

COC(=O)C=C(C)OP(=O)(OC)OC
inactive: [1] | [2] | [3] | [4] | [5] | [6] | [8] | [9] | [10] | [11] | [12] | [13] | [14] | [15] | [18] | [16]

CCCCC(CC)COC(=O)c1ccccc1C(=O)OCC(CC)CCCC (configuration not stated)
inactive: [1] | [2] | [3] | [4] | [5] | [6] | [7] | [8] | [9] | [10] | [11] | [12] | [13] | [14] | [15] | [16]

COc1nc(NC(C)C)nc(NC(C)C)n1
inactive: [1] | [2] | [3] | [4] | [5] | [6] | [8] | [9] | [10] | [11] | [12] | [19] | [13] | [14] | [15] | [16]

CCOc1cc(Oc2ccc(C(F)(F)F)cc2Cl)ccc1[N+](=O)[O-]
inactive: [1] | [2] | [3] | [4] | [5] | [6] | [8] | [10] | [11] | [13] | [14] | [15] | [16]
active: [9] 31.5 µM | [12] 45 µM

CCNc1nc(Cl)nc(NC(C)C)n1
inactive: [1] | [2] | [3] | [4] | [5] | [6] | [17] | [8] | [9] | [10] | [11] | [12] | [13] | [14] | [15] | [16]

N#CC(CCc1ccc(Cl)cc1)(Cn1cncn1)c1ccccc1 (configuration not stated)
inactive: [1] | [2] | [3] | [6] | [8] | [9] | [10] | [11] | [12] | [14] | [15] | [16]
active: [4] 102 µM | [5] 106 µM | [13] 111 µM

CCc1nn(C)c(C(=O)NCc2ccc(C(C)(C)C)cc2)c1Cl
active: [2] 9.39 µM | [4] 86.9 µM | [9] 20.7 µM | [19] 0.0488 µM | [13] 100 µM
inactive: [1] | [3] | [5] | [6] | [8] | [10] | [11] | [12] | [14] | [15] | [16]

CCCCNC(=O)n1c(NC(=O)OC)nc2ccccc21
inactive: [2] | [3] | [5] | [6] | [10] | [11] | [12] | [19] | [14]
active: [1] 22.7 µM | [4] 12.4 µM | [8] 17 µM | [9] 8.47 µM | [13] 23.6 µM | [15] 45.6 µM | [16] 13 µM

COc1ccc(C(c2ccc(OC)cc2)C(Cl)(Cl)Cl)cc1
active: [4] 60.5 µM | [9] 72.7 µM | [10] 98.2 µM | [12] 65 µM
inactive: [1] | [2] | [3] | [5] | [6] | [8] | [11] | [13] | [14] | [15] | [16]

CCNc1nc(Cl)nc(NCC)n1
inactive: [1] | [2] | [3] | [4] | [5] | [6] | [17] | [8] | [9] | [10] | [11] | [12] | [19] | [13] | [14] | [15] | [18] | [16]

COC(=O)c1ccccc1C(=O)OC
inactive: [1] | [2] | [3] | [4] | [5] | [6] | [8] | [9] | [10] | [11] | [12] | [13] | [14] | [15] | [16]

CON(C)C(=O)Nc1ccc(Cl)c(Cl)c1
active: [1] 31.2 µM | [6] 28.9 µM | [11] 23.1 µM | [16] 67 µM
inactive: [2] | [3] | [4] | [5] | [8] | [9] | [10] | [12] | [13] | [14] | [15]
